Experimental findings from PubChem BioAssay (NCI) are described below.

Holding throughout (experiment): NCI-60 one-dose screen, 48 h (100 = growth as untreated, 0 = no growth, -100 = all killed)
One assay concerns HCT-15 colon. As to conditions: 10 µM unless noted.
In a further assay the test system is HT29 colon. The conditions noted are these: 10 µM unless noted.
For another assay, the system named is U251 CNS. As to conditions: 10 µM unless noted.
A further assay deals with PC-3 prostate. As to conditions: 10 µM unless noted.
The test system of a further assay is SK-MEL-5 melanoma. As to conditions: 10 µM unless noted.
The next assay has as its system UACC-62 melanoma. The conditions noted are these: 10 µM unless noted.
The next assay relates to SK-MEL-28 melanoma. The conditions noted are these: 10 µM unless noted.
The subject of another assay is SNB-75 CNS. The conditions noted are these: 10 µM.
Another assay deals with SNB-19 CNS. As to conditions: 10 µM unless noted.
For a further assay, the system named is LOX IMVI melanoma. The conditions noted are these: 10 µM unless noted.

Molecules are shown by their SMILES. This is part of a sample that, as a whole, favours compounds with a hit. Of some 83,000 tested, about 20% had one in any assay.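 96-well plates, one dose, 48 hours. Percent growth reported; active if below 10.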 A number with no mark means an inactive call. Active and inactive are the calls of the source.

With `ClC(Cl)c1nc(-c2ccccc2)nc2cc(-c3ccccc3)nn12`, the growth with HCT-15 colon is 7.78% (active); in the assay with HT29 colon, 2.11% (active); in the assay with U251 CNS, 14.6%; with PC-3 prostate, 35.4%; in the assay with SK-MEL-5 melanoma, 90.4%; in the assay on UACC-62 melanoma, 62.8%. Also, the growth in the assay with SK-MEL-28 melanoma was 107%.
`CN(C)CCN1C(=O)c2ccc3c4c(ccc(c24)C1=O)C(=O)N(CCN=C=S)C3=O`: the growth was -78.2% (active) in the assay with HCT-15 colon; -75.3% (active) with SNB-75 CNS; -92.3% (active) with SNB-19 CNS; -95.7% (active) with U251 CNS; -80.3% (active) in the assay on PC-3 prostate; -98.8% (active) in the assay on SK-MEL-5 melanoma. In addition, the growth in the assay with UACC-62 melanoma was -92.5% (active); in the assay on LOX IMVI melanoma, -82.3% (active); in the assay on SK-MEL-28 melanoma, -87.7% (active).
Take `COc1cc(/C=C/C(=O)N2CCN(C(=O)/C=C/c3cc(OC)c(OC)c(OC)c3)CC2)cc(OC)c1OC`: the growth in the assay with HCT-15 colon was 113%; in the assay on HT29 colon it was 109%; with U251 CNS it was 103%; in the assay with PC-3 prostate it was 102%; in the assay on SK-MEL-5 melanoma it was 104%; in the assay with UACC-62 melanoma, 89.1%. In addition, the growth is 101% with LOX IMVI melanoma and 105% in the assay on SK-MEL-28 melanoma.
Turning to `O=C(Oc1ccccc1[N+](=O)[O-])C1CCCN1C(=O)OCc1ccccc1` (stereo unspecified), the growth is 101% with HCT-15 colon; 99% in the assay on SNB-75 CNS; 103% in the assay with SNB-19 CNS; 96.8% in the assay on U251 CNS; 97.3% in the assay on PC-3 prostate; 101% in the assay on SK-MEL-5 melanoma. Further, the growth was 109% in the assay with UACC-62 melanoma, 84.2% with LOX IMVI melanoma and 102% with SK-MEL-28 melanoma.
As for `O=C1C(Cl)=C(Nc2ccccn2)C(=O)c2ccccc21`, the growth in the assay on HCT-15 colon is 43.5%; in the assay with SNB-75 CNS, 62.1%; in the assay on SNB-19 CNS, 93.2%; in the assay with U251 CNS it was 42.2%; in the assay on PC-3 prostate it was 63.6%; in the assay on SK-MEL-5 melanoma it was -84.2% (active). Besides, the growth with UACC-62 melanoma was 1.2% (active); with LOX IMVI melanoma it was 14.5%; in the assay with SK-MEL-28 melanoma it was 34.8%.
For the molecule `COc1ccc(CCNC2=CC(=O)CCC2)cc1OC`, the growth is 108% in the assay on HCT-15 colon; 92.9% with SNB-75 CNS; 105% in the assay on SNB-19 CNS; 107% in the assay on U251 CNS; 93% with PC-3 prostate; 101% in the assay on SK-MEL-5 melanoma. For the same molecule, the growth with UACC-62 melanoma is 109%; in the assay on LOX IMVI melanoma, 96.3%; in the assay with SK-MEL-28 melanoma, 111%.
Consider `CN(C)c1nc2c(N)ncnc2n1C1OC(CO)C(O)C1O` (stereo unspecified), for which the growth with HCT-15 colon is 104%; in the assay on SNB-75 CNS it was 111%; in the assay on SNB-19 CNS it was 107%; in the assay with U251 CNS it was 110%; with PC-3 prostate, 94.2%; in the assay on SK-MEL-5 melanoma, 108%. The growth in the assay with UACC-62 melanoma was 99.1%; with LOX IMVI melanoma, 104%; with SK-MEL-28 melanoma it was 122%.
As to `C=C(C)[C@@H]1C[C@@H]2Cc3ccc(Cl)c(C)c3N1O2`, the growth in the assay with HCT-15 colon is 93%; in the assay on SNB-75 CNS, 93%; in the assay on SNB-19 CNS, 103%; in the assay with U251 CNS, 92.6%; in the assay with PC-3 prostate, 87.9%; in the assay with SK-MEL-5 melanoma it was 89.1%. Moreover, the growth is 93.4% in the assay on UACC-62 melanoma, 98.8% with LOX IMVI melanoma and 107% in the assay with SK-MEL-28 melanoma.
For `COc1ccc(NC(=O)CSc2nc(-c3ccc(OC)c(OC)c3)cc(-c3cc(OC)c(OC)c(OC)c3)n2)cc1`, the growth is 100% in the assay on HCT-15 colon; 76% with SNB-75 CNS; 91.3% in the assay on SNB-19 CNS; 105% with U251 CNS; 88.6% in the assay with PC-3 prostate; 88.7% with SK-MEL-5 melanoma. The growth is 92.2% in the assay with UACC-62 melanoma, 97.1% with LOX IMVI melanoma and 108% with SK-MEL-28 melanoma.
On to `Cc1ccc(-c2cc3nc(C(Cl)Cl)nc(-c4ccccc4C)n3n2)cc1`, for which the growth was 33.2% in the assay on HCT-15 colon; 8.13% (active) with HT29 colon; 46.3% with U251 CNS; 43.1% in the assay with PC-3 prostate; 82.6% with SK-MEL-5 melanoma; 59.7% in the assay on UACC-62 melanoma. Further, the growth in the assay with SK-MEL-28 melanoma was 89.1%.
Turning to `CCCCCCCCCCCC(=O)NCCC[N+](C)(C)CC(=O)[O-]`, the growth in the assay with HCT-15 colon is 100%; with SNB-75 CNS, 93.4%; in the assay with SNB-19 CNS, 88.3%; in the assay with U251 CNS, 72.2%; in the assay on PC-3 prostate, 31.8%; with SK-MEL-5 melanoma, 95.6%. For the same molecule, the growth with UACC-62 melanoma is 78%; in the assay with LOX IMVI melanoma, 79.8%; with SK-MEL-28 melanoma it was 99%.
Take `O=C(CSC1CCc2ccccc21)N/N=C/c1ccccc1O` (stereo unspecified): the growth was 33.6% with HCT-15 colon; 71.7% in the assay with SNB-75 CNS; 60.5% with SNB-19 CNS; 48.7% in the assay on U251 CNS; 50.6% with PC-3 prostate; 47.7% in the assay on SK-MEL-5 melanoma. The results for the growth in the assay with UACC-62 melanoma, in the assay with LOX IMVI melanoma and in the assay on SK-MEL-28 melanoma were 36.4%, 40.4% and 57.2%, respectively.
As for `C=C[C@@H]1C[C@@H]2Cc3ccccc3N1O2`, the growth is 107% with HCT-15 colon; 102% in the assay on SNB-75 CNS; 109% with SNB-19 CNS; 101% in the assay on U251 CNS; 116% in the assay on PC-3 prostate; 107% with SK-MEL-5 melanoma. The results for the growth in the assay with UACC-62 melanoma, with LOX IMVI melanoma and in the assay with SK-MEL-28 melanoma were 101%, 104% and 109%, respectively.
For `CC1CN(c2oc(-c3ccccc3)nc2C#N)CC(C)O1` (stereo unspecified), the growth was 103% in the assay with HCT-15 colon; 106% in the assay on HT29 colon; 103% in the assay with U251 CNS; 102% in the assay on PC-3 prostate; 93.1% with SK-MEL-5 melanoma; 97% with UACC-62 melanoma. In the assay on SK-MEL-28 melanoma, the growth was 104%.
As to `CCN(CC)CCCC(C)Nc1c2ccc(Cl)cc2nc2cc(OC)c(OC)cc12` (stereo unspecified), the growth in the assay on HCT-15 colon was -22.4% (active); in the assay on HT29 colon it was -23.8% (active); in the assay on U251 CNS it was 16.2%; in the assay with PC-3 prostate, 16.5%; in the assay on SK-MEL-5 melanoma it was 45.3%; with LOX IMVI melanoma, -53.3% (active). Besides, the growth with SK-MEL-28 melanoma was -74.7% (active).
